In PubChem BioAssay one finds composite z-score and z-score data, which are given here for five compounds.

A short description of assay [1]: compounds binding Alexa647 anti-His antibody – biochemical, small-molecule microarray, 635 nm fluorescence, artefact control for SMM control protein annotation, primary screen (AID 1128).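 Further: score merges feature fluorescence with signal-to-noise for each printed compound spot.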 The settings on record: higher = more signal.
Assay [2] concerns Human papillomavirus type 1a E7 protein (residues 1-88). As to the kind of experiment: HPV1a E7 small-molecule binders, primary screen, biochemical, small-molecule microarray, residues 1-88, 635 nm (AID 1129). The settings on record: small-molecule microarray binding, fluorescence 635 nm; higher = more signal.
Assay [3] concerns the target Focal adhesion kinase 1 (Homo sapiens) (UniProt Q05397). As to the kind of experiment: PTK2 protein binding on printed compound slides – biochemical, small-molecule microarray, 635/667 nm fluorescence, BSA, DTT, primary screen (AID 1130).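 Further: composite of spot emission at 667 nm and signal to noise over triplicate slides.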 As to conditions: 635 nm fluorescence, higher = more signal.
In assay [4] the test system is Fibrinogen (Alexa647-labelled). The experiment in a line: Alexa647-fibrinogen binding to printed small molecules – biochemical, small-molecule microarray, 635/667 nm fluorescence, artefact control for SMM control-protein annotation, profiling panel (AID 1131).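 Further: z-score merges 667 nm fluorescence with per-spot signal-to-noise over triplicate slides.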 The settings on record: fibrinogen-A647 binding fluorescence, higher = more signal.
Assay [5] concerns the target Follistatin (Homo sapiens) (UniProt P19883). As to the kind of experiment: FST protein binding to printed compounds – biochemical, small-molecule microarray, 635/667 nm fluorescence, primary screen (AID 1132). The settings on record: 635 nm fluorescence, higher = more signal.
In assay [6] the target is Fibroblast growth factor 2 (Homo sapiens) (UniProt P09038). The experiment in a line: basic fibroblast growth factor binding to printed compounds – biochemical, small-molecule microarray, 635/667 nm fluorescence, primary screen (AID 1133). As to conditions: FGF2, fluorescence 635/667, higher = more signal.
Sequence of Fibroblast growth factor 2 (Homo sapiens) (P09038 whole entry, looked up): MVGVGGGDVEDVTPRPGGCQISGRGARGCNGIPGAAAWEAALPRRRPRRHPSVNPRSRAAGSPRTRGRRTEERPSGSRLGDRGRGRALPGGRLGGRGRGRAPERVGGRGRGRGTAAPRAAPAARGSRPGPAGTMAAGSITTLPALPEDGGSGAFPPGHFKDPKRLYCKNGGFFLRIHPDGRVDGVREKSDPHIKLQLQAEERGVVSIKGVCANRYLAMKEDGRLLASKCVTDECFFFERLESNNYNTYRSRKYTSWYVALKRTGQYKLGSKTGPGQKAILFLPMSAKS
Assay [7] can be described thus: JC-1 mitochondrial potential readout, lung cancer cells – cell-based, A549, JC-1 fluorescence, basal, 24 h, 100 nL, profiling panel (AID 1138).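 Further: A549 lung adenocarcinoma cells under basal conditions with no added stimulus; test concentration not given here.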 As to conditions: higher = more signal.
The test system of a further assay is Lefty1. As to the kind of experiment: Lefty1 protein binding to printed compounds – biochemical, small-molecule microarray, 635/667 nm fluorescence, primary screen (AID 1139). The settings on record: fluorescence 635/667, higher = more signal.
Assay [8] relates to wheat germ agglutinin (Triticum aestivum), Alexa647-labelled. As to the kind of experiment: Alexa647-WGA lectin binding to printed small molecules – biochemical, small-molecule microarray, 635/667 nm fluorescence, artefact control for SMM control-protein annotation, profiling panel (AID 1140).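 Further: score merges 667 nm feature emission with signal to noise over triplicate slides.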 As to conditions: WGA-A647 binding, 635 nm fluorescence, higher = more signal.
In assay [9] the target is Luciferin 4-monooxygenase (Photinus pyralis) (UniProt P08659). As to the kind of experiment: inhibition of purified Photinus pyralis luciferase – biochemical, luminescence, purified enzyme, 2006 set, primary screen (AID 1141).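 Further: cell-free assay with purified firefly luciferase at 100 ng per well in PBS; test concentration not given here.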 As to conditions: purified firefly luciferase, SteadyGlo luminescence, 30 min; higher = more signal, called active from +8 up or from −8 down.
Sequence of Luciferin 4-monooxygenase (Photinus pyralis) (P08659 whole entry, looked up): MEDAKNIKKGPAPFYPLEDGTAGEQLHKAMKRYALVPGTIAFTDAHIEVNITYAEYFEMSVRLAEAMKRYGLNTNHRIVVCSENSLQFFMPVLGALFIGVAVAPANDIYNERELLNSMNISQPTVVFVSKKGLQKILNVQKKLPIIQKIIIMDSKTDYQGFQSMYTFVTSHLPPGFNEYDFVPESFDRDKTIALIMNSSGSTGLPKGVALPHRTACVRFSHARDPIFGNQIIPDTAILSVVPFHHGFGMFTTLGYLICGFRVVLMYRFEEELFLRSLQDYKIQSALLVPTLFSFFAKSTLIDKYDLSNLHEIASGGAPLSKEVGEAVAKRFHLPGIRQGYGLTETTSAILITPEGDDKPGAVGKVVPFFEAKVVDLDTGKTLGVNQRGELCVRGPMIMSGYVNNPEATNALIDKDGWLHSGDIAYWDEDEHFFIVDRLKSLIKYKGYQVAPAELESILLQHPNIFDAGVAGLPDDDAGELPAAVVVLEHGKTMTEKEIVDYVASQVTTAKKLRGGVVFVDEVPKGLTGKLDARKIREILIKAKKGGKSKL
In assay [10] the test system is Wnt5a (protein binding on small-molecule microarray). As to the kind of experiment: small molecules binding Wnt5a protein – biophysical, small-molecule microarray, 635/667 nm fluorescence, primary screen (AID 1142).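 Further: fluorescence read at 667 nm with signal to noise per printed feature.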 The settings on record: 635 nm fluorescence, higher = more signal.
Assay [11] in a line: ATP-based viability of Huh7 replicon cells – cell-based, CellTiter-Glo luminescence, basal, 48 h, cytotoxicity control for HCV replication inhibitor project, primary screen (AID 1143).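 Further: Huh7 hepatoma cells carrying a hepatitis C replication reporter with no stimulus; test concentration not given here.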 The settings on record: higher = more signal, called active from +8 up or from −8 down. In general terms: A replicon is a self-replicating genome or part of one, used to study replication in cells.

Assay [12] in a line: Pseudomonas biofilm growth suppression – PAO1 strain, BacTiter-Glo luminescence, LB-PBS, primary screen (AID 1144). As to conditions: P. aeruginosa PAO1 biofilm, 12 h, higher = more signal.
Assay [13] is described as follows: basal CRE-LacZ reporter activity in PC12 – cell-based, unstimulated, primary screen (AID 1145). As to conditions: no forskolin, luminescence, 4.5 h, higher = more signal, called active from +8 up or from −8 down.
A short description of assay [14]: forskolin-driven CRE-LacZ activity in PC12 – cell-based, CRE-LacZ reporter, forskolin-stimulated, primary screen (AID 1146).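 Further: PC12 cells with 6xCRE LacZ reporter stimulated by forskolin 10 µM; beta-galactosidase reporter signal reflecting CREB driven transcription.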 As to conditions: luminescence, 4.5 h, higher = more signal, called active from +8 up or from −8 down.
The target in assay [15] is Streptavidin (Streptomyces avidinii) (UniProt P22629). As to the kind of experiment: compounds binding control protein streptavidin – biophysical, small-molecule microarray, 635/667 nm fluorescence, artefact control for SMM compound annotation, primary screen (AID 1147).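 Further: signal reflects streptavidin binding to arrayed compounds as a control protein.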 The settings on record: higher = more signal.
Sequence of Streptavidin (Streptomyces avidinii) (P22629 whole entry, looked up): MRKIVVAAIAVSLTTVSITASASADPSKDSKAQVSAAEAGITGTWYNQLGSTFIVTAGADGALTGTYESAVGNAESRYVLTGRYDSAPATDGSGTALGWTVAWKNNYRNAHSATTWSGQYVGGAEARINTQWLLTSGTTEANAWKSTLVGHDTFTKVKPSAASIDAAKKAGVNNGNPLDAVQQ
Assay [16] is described as follows: probe aInhba binding on compound microarray – biochemical, small-molecule microarray, 635/667 nm fluorescence, primary screen (AID 1148).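 Further: score merges 667nm spot fluorescence with signal-to-noise for antibody binding to printed compounds.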 The settings on record: higher = more signal.
Assay [17] deals with Torsin-1A (Homo sapiens) (UniProt O14656). The experiment in a line: TOR1A wild-type binding on microarray – cell lysate, small-molecule microarray, lysate, 635/667 nm, primary screen (AID 1149). As to conditions: COS7 hTOR1A-WT lysate, 635 nm fluorescence, higher = more signal.
Sequence of Torsin-1A (Homo sapiens) (O14656 whole entry, looked up): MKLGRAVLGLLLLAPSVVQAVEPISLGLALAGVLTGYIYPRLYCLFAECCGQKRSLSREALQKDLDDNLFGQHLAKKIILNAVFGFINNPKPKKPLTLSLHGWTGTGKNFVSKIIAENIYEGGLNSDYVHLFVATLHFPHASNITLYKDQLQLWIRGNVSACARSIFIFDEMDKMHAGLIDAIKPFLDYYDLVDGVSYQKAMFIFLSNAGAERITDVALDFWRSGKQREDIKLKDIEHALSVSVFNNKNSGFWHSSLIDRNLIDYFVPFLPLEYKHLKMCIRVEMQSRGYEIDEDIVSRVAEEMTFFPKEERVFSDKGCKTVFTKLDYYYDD
Assay [18] has the same target. As to the kind of experiment: torsin A mutant lysate binding on microarrays – cell lysate, small-molecule microarray, COS7 lysate, 635/667 nm fluorescence, primary screen (AID 1150).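 Further: score pools 667 nm emission and signal to noise measuring lysate protein binding.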 As to conditions: COS7 hTOR1A mutant lysate, 635 nm fluorescence, higher = more signal.
For assay [19], the system named is Sonic hedgehog protein (Shh). As to the kind of experiment: Sonic hedgehog microarray binding compounds – biochemical, small-molecule microarray, 635/667 nm fluorescence, primary screen (AID 1151).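 Further: Shh protein binding to compounds spotted on small-molecule microarray slides; score combines spot fluorescence intensity with signal-to-noise across triplicate slides.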 The settings on record: 635 nm fluorescence, higher = more signal.

Active and inactive are the calls of the source. Unless noted, how the calls were made is not given here.

Sequence of Follistatin (Homo sapiens) (P19883 whole entry, looked up): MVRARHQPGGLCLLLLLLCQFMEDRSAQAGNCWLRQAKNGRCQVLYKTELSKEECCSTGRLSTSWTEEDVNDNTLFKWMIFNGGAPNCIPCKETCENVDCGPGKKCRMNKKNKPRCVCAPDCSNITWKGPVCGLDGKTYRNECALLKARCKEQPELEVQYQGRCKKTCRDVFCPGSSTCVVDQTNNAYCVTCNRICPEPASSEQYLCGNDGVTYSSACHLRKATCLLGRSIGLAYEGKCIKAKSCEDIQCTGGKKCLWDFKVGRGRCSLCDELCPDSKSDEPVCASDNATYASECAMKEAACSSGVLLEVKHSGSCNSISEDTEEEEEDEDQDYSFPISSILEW
Sequence of Focal adhesion kinase 1 (Homo sapiens) (Q05397 whole entry, looked up): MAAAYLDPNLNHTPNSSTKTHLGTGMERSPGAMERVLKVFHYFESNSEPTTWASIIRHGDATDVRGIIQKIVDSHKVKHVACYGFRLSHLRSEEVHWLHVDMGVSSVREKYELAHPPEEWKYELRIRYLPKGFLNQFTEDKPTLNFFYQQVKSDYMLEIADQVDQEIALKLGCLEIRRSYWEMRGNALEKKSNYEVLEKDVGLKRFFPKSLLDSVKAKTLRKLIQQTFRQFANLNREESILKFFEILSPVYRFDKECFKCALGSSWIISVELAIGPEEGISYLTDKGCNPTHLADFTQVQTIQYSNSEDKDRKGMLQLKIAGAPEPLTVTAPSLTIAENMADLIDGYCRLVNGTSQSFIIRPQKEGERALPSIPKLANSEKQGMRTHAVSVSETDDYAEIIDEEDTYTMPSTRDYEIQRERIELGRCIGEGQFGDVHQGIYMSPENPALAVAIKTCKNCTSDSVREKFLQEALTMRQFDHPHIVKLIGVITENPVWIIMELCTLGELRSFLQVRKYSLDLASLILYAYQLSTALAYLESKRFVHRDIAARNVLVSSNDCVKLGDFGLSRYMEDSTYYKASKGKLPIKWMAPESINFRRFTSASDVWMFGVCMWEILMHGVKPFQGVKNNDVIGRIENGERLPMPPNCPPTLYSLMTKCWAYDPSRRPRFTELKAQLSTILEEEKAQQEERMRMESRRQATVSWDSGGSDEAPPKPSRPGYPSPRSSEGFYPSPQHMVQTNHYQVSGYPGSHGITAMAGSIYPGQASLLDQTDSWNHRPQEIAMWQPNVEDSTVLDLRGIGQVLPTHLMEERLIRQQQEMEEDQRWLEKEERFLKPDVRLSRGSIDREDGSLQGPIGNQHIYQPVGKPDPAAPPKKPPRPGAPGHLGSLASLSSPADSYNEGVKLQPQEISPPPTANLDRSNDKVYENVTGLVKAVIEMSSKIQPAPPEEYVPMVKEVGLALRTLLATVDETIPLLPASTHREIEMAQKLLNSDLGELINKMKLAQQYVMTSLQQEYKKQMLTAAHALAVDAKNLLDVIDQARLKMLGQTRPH

For the compound `CC1(C)[C@@H]2CC(C(O)C3C=CC4C(=O)N(c5ccccc5)C(=O)C4N3Nc3ccccc3)=C[C@H]1C2` (stereo not given in full), the composite z-score in assay [1] is -0.21; in assay [2], 0.598; in assay [3], 1.13; in assay [4], 0.153; in assay [5], 0.955; in assay [6], 0.329. The composite z-score is -0.409 in the assay with Lefty1; 0.241 in [8]; 0.0836 in assay [10]; 0.595 in [15]; 0.571 in assay [16]; -0.37 in the assay with Torsin-1A (Homo sapiens) [17]. The composite z-score with Torsin-1A (Homo sapiens) [18] is -0.233; in [19], -0.385. The z-score in assay [7] is 1.01; in [9], 0.486 (inactive); in assay [11], 0.355 (inactive); in [12], -0.959 (inactive); in assay [13], 1 (inactive); in assay [14] it was 0.874 (inactive).

Regarding `Cc1ccc(S[C@]2(C(=O)NCC(F)(F)F)CC(=O)N(C(C)C)[C@@H]2c2ccc(CO)cc2I)cc1`, the composite z-score was -1.45 in assay [1]; -0.68 in [2]; -0.188 in [3]; -1.11 in [4]; -0.366 in [5]; 0.0888 in assay [6]. Moreover, the composite z-score in the assay with Lefty1 was -1.13; in assay [8], -0.86; in [10] it was 0.0446; in [15], -0.563; in assay [16] it was -0.128; with Torsin-1A (Homo sapiens) [17], -0.846. Also, the composite z-score with Torsin-1A (Homo sapiens) [18] was -0.474; in [19], -0.594. Moreover, the z-score in [7] is 0.758; in assay [9], -1.01 (inactive); in assay [11] it was -1.53 (inactive); in assay [12], 0.111 (inactive); in [13], 0.118 (inactive); in assay [14], 0.725 (inactive).

For `NC(=O)[C@@H]1[C@H]2C(=O)O[C@H](c3ccccc3)[C@H](c3ccccc3)N2[C@H](c2ccc(O)cc2)[C@@]12C(=O)Nc1ccc(C#CC3(O)CCCCCC3)cc12`, the composite z-score in assay [1] was 0.6; in assay [2], -0.239; in assay [3] it was -0.205; in assay [4] it was -0.819; in assay [5], -0.0584; in [6], -0.384. The composite z-score in the assay on Lefty1 is -0.502; in assay [8] it was -0.0999; in assay [10], -0.277; in assay [15], -1.08; in [16], -0.148; with Torsin-1A (Homo sapiens) [17] it was 0.398. Moreover, the composite z-score with Torsin-1A (Homo sapiens) [18] was 1.1; in assay [19], -0.323. The z-score in [7] is -1.06; in assay [9] it was -0.869 (inactive); in assay [11], -0.0907 (inactive); in assay [12], -0.269 (inactive); in [13] it was 0.568 (inactive); in assay [14] it was -0.301 (inactive).

As to `C=C(/C(=C/C[C@@H](OC(C)=O)c1ccc(OCCO)cc1)c1cnc2ccccc2c1)C(C)C`, the composite z-score is 0.204 in [1]; 0.408 in [2]; 0.166 in [3]; -0.59 in [4]; 1.1 in [5]; 0.757 in [6]. The composite z-score with Lefty1 was 0.806; in assay [8], 0.983; in assay [10], 0.0701; in assay [15], 0.376; in assay [16], -0.084; in the assay with Torsin-1A (Homo sapiens) [17], -0.969. In addition, the composite z-score with Torsin-1A (Homo sapiens) [18] turned out to be 0.576; in [19], 1.67. Besides, the z-score in assay [7] is 1.04; in assay [9] it was -1.6 (inactive); in [11], -1.07 (inactive); in [12], -0.25 (inactive); in [13] it was 0.681 (inactive); in assay [14], -0.45 (inactive).

For `COCCOC(=O)N1C(=O)[C@@]2(c3cc(C#CCCO)ccc31)[C@H](C(=O)N1CCc3cc(OC)c(OC)cc3C1)[C@H]1C(=O)O[C@H](c3ccccc3)[C@H](c3ccccc3)N1[C@@H]2c1ccc(O)cc1`, the composite z-score in [1] came to 1.89; in assay [2], 1.22; in [3], 0.831; in [4] it was 0.904; in assay [5], 0.949; in assay [6], 0.622. Further, the composite z-score is 0.791 in the assay on Lefty1; 0.393 in [8]; 0.304 in assay [10]; 0.25 in [15]; 0.132 in [16]; 0.73 in the assay with Torsin-1A (Homo sapiens) [17]. The composite z-score was determined as 0.538 with Torsin-1A (Homo sapiens) [18] and 0.918 in assay [19]. Moreover, the z-score in [7] is 0.188; in assay [9], -0.407 (inactive); in assay [11], -0.173 (inactive); in assay [12], -0.14 (inactive); in assay [13], -0.815 (inactive); in assay [14], -0.742 (inactive).
